# Screening data: PubChem BioAssay, National Center for Advancing Translational Sciences (NCATS)
# The list is not random: actives were taken first. Their share in the collection is about 1.9%.
# CXXC DNA block: MLL CXXC-DNA interaction inhibition | Q03164 | actives 0.037% (n = 290,000) | MLL-CXXC / FITC-HOXA9 DNA fluorescence polarization | Potency, µM (titrated, usually from 115 µM), most hits filed as inhibitors | AID 2662; active = well fitted inhibition curve with a large enough effect in the polarisation, with a control signal flat, not every such curve was filed as active; inconclusive = small, poorly fitted or top-dose-only effect, or effect the other way, or a change in a side signal; inactive = no such curve, though single readings can be large or run the other way; the % refers to the polarisation
#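 Fluorescence polarization: 7 uM MLL-CXXC (stock) preincubated 5 min with compounds, then 50 nM fluorescein-HOX-A9 DNA (stock) added; 30 min ambient. Buffer 50 mM Tris-HCl pH 7.5, 50 mM NaCl, 1 mM DTT, 0.05% BSA.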
# PINK1 expr mod: modulators of PINK1 expression | PINK1 immunofluorescence, high-content cytometry, 24 h | Potency, µM (doses to about 76.6 µM), most hits filed as activators | actives 0.2% (n = 410,000); active = well fitted activation curve with a large enough effect; inconclusive = small, poorly fitted or top-dose-only effect; cell line not stated here; also: nearly all actives have a fitted effect of over 65% in size
#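 Decision-based qHTS: stable cells, 24 h exposure to five compound concentrations, CCCP as control. Fixed cells stained for PINK1 plus nuclear, mitochondrial and cell markers, cytometer read.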
# Epigenetic derep: regulators of epigenetic silencing causing reporter derepression in mouse cells; actives 0.2% (n = 280,000); murine LDR cells, GFP reporter derepression, 30 h; Potency, µM (series often up to 53.9 µM), most hits filed as activators; active = well fitted activation curve with a large enough effect; inconclusive = small, poorly fitted or top-dose-only effect; also: nearly all actives have a fitted effect of over 60% in size
#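 Murine LDR cells carrying a silenced, genomically integrated CMV-driven GFP reporter were exposed to compound for 30 hours at 37 C. After PBS washes, GFP-positive cells (20–120 um objects) were counted by laser-scanning microplate cytometry.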
# Menin MLL FP TR: inhibitors of human menin-MLL interaction, mutant MLL peptide; O00255; Menin + Texas Red MLL mutant peptide, fluorescence polarization; Potency, µM (series often up to 61.6 µM), most hits filed as inhibitors; actives 0.23% (n = 270,000); AID 1768; active = well fitted inhibition curve with a large enough effect in the polarisation, with a control signal flat, not every such curve was filed as active; inconclusive = small, poorly fitted or top-dose-only effect, or effect the other way, or a change in a side signal; inactive = no such curve, though single readings can be large or run the other way; the % refers to the polarisation
# ClpP mod: qHTS Assay for Activators of ClpP. actives 1.9% (n = 340,000). purified B. subtilis ClpP, FRET peptide cleavage, 20 min. ATP-dependent Clp protease proteolytic subunit (Bacillus subtilis (strain 168)), P80244. Potency, µM (highest dose often 57.5 µM); active = well fitted falling curve with a large enough effect; inconclusive = small, poorly fitted or top-dose-only effect; inactive = no such curve, though single readings can be large or run the other way; also: the source files actives as falling curves though it sought activators and does not explain the sign; nearly all actives have a fitted effect of over 65% in size
# Target sequence (P80244 whole entry, looked up): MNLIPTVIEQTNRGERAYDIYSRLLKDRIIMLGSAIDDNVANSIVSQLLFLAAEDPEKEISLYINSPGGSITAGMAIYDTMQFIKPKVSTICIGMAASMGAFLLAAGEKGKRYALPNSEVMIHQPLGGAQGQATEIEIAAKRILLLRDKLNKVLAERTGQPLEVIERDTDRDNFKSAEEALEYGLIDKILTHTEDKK
#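 FRET quenching reversal measured ClpP activation: 10 microg/mL B. subtilis ClpP at pH 8 with the FRET-FV decapeptide, read at 430 nm after 320 nm excitation. The 20-min minus 0-min signal was scaled between DMSO/no-enzyme wells and ADEP (5.8 microM final).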
# Menin-MLL FL inh: inhibitors of human menin-MLL interaction, wild-type MLL peptide. Fluorescence polarization, fluorescein-MLL peptide displacement from menin. FP activity change, % at 61.4 µM. 290,000 tested, under 10 active. AID 1766; active = well fitted curve in the direction sought with a large enough effect in the polarisation, not every such curve was filed as active; inconclusive = small, poorly fitted or top-dose-only effect, or effect the other way, or a change in a side signal; inactive = no such curve, though single readings can be large or run the other way; the % refers to the polarisation
# Hits are given with their value; - = inactive; ? = inconclusive; . = not tested or not shown; ! = a repeat was not active; [ ] = another dose, or the depositor's remark.
SMILES,CXXC DNA block,PINK1 expr mod,Epigenetic derep,Menin MLL FP TR,ClpP mod,Menin-MLL FL inh
C[C@H](CN1c2ccccc2Sc2cccnc21)N(C)C,?,.,.,-,.,-
Cc1ccc(CN2CCOc3ccc(C(C)(O)COc4ccccc4)cc3C2)o1 (configuration not stated),.,-,.,.,.,.
Cn1c2ccccc2c2c(C(=O)N3CCN(c4ccccn4)CC3)cn(C3CCCC3)c(=O)c21,-,-,-,-,32µM,-
COc1ccc(-n2c(-c3ccccc3F)nc3c(cnn3-c3ccc(C)cc3)c2=O)cc1,.,-,-,.,25.1µM,.
OC1CCCN(Cc2c3ccccc3cc3ccccc23)C1 (configuration not stated),-,-,-,-,20µM,-
CCN(CC(=O)NCc1cccs1)C(=O)c1cccc(S(=O)(=O)NC)c1,.,-,.,.,-,.
COc1cccc(CN2CCC3(CCC(CNC(=O)c4ccco4)O3)CC2)c1OC (configuration not stated),.,-,.,.,.,.
CCCCCCCCCC[n+]1cccc2cc(Br)ccc21,.,.,.,.,-,.
CCOC(=O)C1CCN(C(=O)Nc2ccc3nccnc3c2)CC1,-,-,-,-,32µM,-
Cc1ccc(SCC(=O)Nc2cc([N+](=O)[O-])ccc2O)cc1,-,16µM,-,?,.,-
C=CCN1C(=O)/C(=C/c2ccc(N(C)C)cc2)S/C1=N\c1nnc(CC)s1,?,.,12.6µM,.,.,?
CCOC(=O)N1CCN(CC(=O)Nc2ccc(Oc3ccccc3)cc2)CC1,-,-,-,.,28.2µM,-
O=C(Cn1cc(S(=O)(=O)Cc2ccccc2F)c2ccccc21)Nc1ccc(F)c(Cl)c1,.,35µM,-,.,-,.
COc1ccc(/C=C/C(=O)Nc2nc(C)cc(C)n2)cc1OC,-,-,-,?,35.5µM,-
Cc1ccc(C2C3CN(C(C)C)CC=C3C(C#N)=C(N)C2(C#N)C#N)cc1 (configuration not stated),?,25µM,-,-,20µM,?
COc1ccc(C(=O)C[n+]2cccc3cccc(O)c32)cc1,.,.,.,.,-,.
COc1cc2c(cc1OC)/C(=C/C(=O)N1CCOCC1)NC(C)(C)C2,-,-,-,?,12.6µM,-
Cc1ccc2nc3c(cc(C(N)=S)c(=N)n3CCCOC(C)C)c(=O)n2c1,-,-,?,-,22.4µM,?
N#Cc1ccc(-c2ccc3c(c2)OCO3)nc1SCC(=O)OCc1ccccc1,-,-,-,-,2.5µM,-
CC(C)Cc1nc2cc(NS(=O)(=O)N(C)C)cc(C(=O)N3CCN(c4ccccc4)CC3)c2n1C,.,-,.,.,.,.
COc1cc(Br)ccc1C1C(C(=O)Nc2ccc(C)cc2C)=C(C)Nc2nnnn21 (configuration not stated),.,-,-,.,-,.
CN(C)CCCNc1oc(-c2ccccc2)nc1C#N,-,-,-,-,-,-
CNc1c(Br)cc(C=O)cc1Br,.,-,.,.,-,.
Cc1cc(C)cc(NC(=O)c2ccc(NC(=O)C3C4CC5OC(=O)C3C5C4)cc2)c1 (configuration not stated),-,-,-,-,32µM,-
COc1ccc(OC)c(-c2csc(NC(=O)C3=COCCO3)n2)c1,.,-,.,.,32µM,.
SMILES,CXXC DNA block,PINK1 expr mod,Epigenetic derep,Menin MLL FP TR,ClpP mod,Menin-MLL FL inh
COc1ccccc1-c1ccnc(-n2ncc(C(=O)NCc3cccnc3)c2C)n1,.,-,.,.,.,.
CCN(CC)c1ccc(/C=C/c2sc3ccccc3[n+]2CCCCI)cc1,.,31.6µM,.,.,-,.
Cc1cc2oc(=O)c(CC(=O)O)c(C)c2c2occ(-c3ccccc3)c12,.,-,-,.,31.6µM,.
Cc1ccc(O)c(Nc2nc(-c3ccccc3)nc3ccccc23)c1,-,-,.,?,-,-
Cc1ncsc1C(=O)N1N=C2/C(=C/c3ccc(N4CCOCC4)cc3)CCCC2C1c1ccc(N2CCOCC2)cc1 (configuration not stated),-,-,-,-,-,?
CCOC(=O)c1sc(-c2ccc(F)cc2)cc1NC(=O)Nc1ccccc1OC,-,-,-,?,17.8µM,-
C=CCNC(=O)N1CCCC(N2CCN(c3ccccc3OC)CC2)C1 (configuration not stated),-,-,.,-,16µM,-
COc1cc2c(C#N)c(N3CCN(C)CC3)nc(N)c2c(N)n1,-,.,-,-,.,-
Cc1ccc(C(=O)N(Cc2cc3ccc(F)cc3nc2N2CCC(O)CC2)CC2CCCO2)cc1 (configuration not stated),.,-,.,.,.,.
Cc1nc(Cl)sc1C(=O)Nc1ccc(Cl)cc1,-,-,-,-,28µM,-
COc1ccc(-c2cc(-c3ccccc3)nc(N3CCCC3)n2)cc1OC,-,-,-,-,25µM,-
CCn1nnc(NC(=O)Cc2ccc(Cl)cc2)n1,-,-,-,-,-,-
COC(=O)c1cccc(C(=O)NCc2nc(-c3ccccc3NC(C)=O)oc2C)c1,.,-,.,.,.,.
Cc1ccc(-c2cc(C(=O)NCc3ccco3)c3ccccc3n2)s1,-,-,-,?,31.6µM,-
Nc1c2c(nc3ccccc13)N(C1CCCCC1)CC2,-,-,-,-,14µM,-
Nc1c(C(=O)Nc2ccc(C(=O)O)cc2)sc2nc3c(cc12)CCCC3,.,-,-,.,-,.
N#Cc1c(-c2cccs2)cc(-c2ccccn2)nc1N,-,-,?,-,13µM,-
O=[N+]([O-])c1cccc2[nH]cnc12,.,.,.,.,-,.
O=C(O)CSc1nnc(-c2ccc(Cl)cc2)n1-c1ccccc1,-,.,.,-,.,-
COc1ccc(-c2csc(NC(=O)c3cc(-c4cccs4)nc4ccccc34)n2)c(OC)c1,-,-,-,.,-,.
